Assay results: PubChem BioAssay (EPA / NIEHS)
Active and inactive are the calls of the source. How the source made its calls: active means hit-call score of the fitted dose curve at least 0.9, where 1 is the maximum; inactive means score below 0.9.

Legend:
Conditions in all cases: mRNA level, 48 h; actives raise or lower the signal
[1] = read-out: Glutamate-cysteine ligase catalytic (GCLC), GCLC (gene 2729); test: LTEA_HepaRG_GCLC: Life Technologies and Expression Analysis (LTEA) Assay for Glutamate-cysteine ligase catalytic (GCLC) using HepaRG (AID 2283498)
Summary of the method: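 HepaRG, 48 h exposure, 8-pt half-log series from 100 uM, 0.5% DMSO vehicle; TaqMan qRT-PCR for GCLC mRNA, housekeeping-normalized; bidirectional curve fit vs DMSO baseline.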

[2] = read-out: growth arrest and DNA damage 45 (GADD45G), GADD45G (gene 10912); test: LTEA_HepaRG_GADD45G: Life Technologies and Expression Analysis (LTEA) Assay for growth arrest and DNA damage 45 (GADD45G) using HepaRG (AID 2283499)
Summary of the method: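 Differentiated human HepaRG cells, 48 h post-plating, exposed 48 h in serum-free induction medium to 8 half-log concentrations (top 100 uM, 0.5% DMSO) in duplicate. GADD45G mRNA measured by Fluidigm TaqMan qRT-PCR, normalized to ACTB, GAPDH, POLR2A; bidirectional fit versus DMSO.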

[3] = read-out: Glutamate-cysteine ligase regulatory (GCLM), GCLM (gene 2730); test: LTEA_HepaRG_GCLM: Life Technologies and Expression Analysis (LTEA) Assay for Glutamate-cysteine ligase regulatory (GCLM) using HepaRG (AID 2283500)
Summary of the method: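 Endpoint is GCLM transcript level by qRT-PCR, normalized to three housekeeping genes, after 48 h chemical exposure of human HepaRG cells (0.5% DMSO vehicle, top 100 uM, half-log dilutions). Fitting was bidirectional relative to DMSO.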

[4] = read-out: Glutathione S-transferase M3 (GSTM3), GSTM3 (gene 2947); test: LTEA_HepaRG_GSTM3: Life Technologies and Expression Analysis (LTEA) Assay for Glutathione S-transferase M3 (GSTM3) using HepaRG (AID 2283501)
Summary of the method: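 Differentiated human HepaRG cells were exposed in duplicate for 48 h in serum-free induction medium, 8 points from 100 uM top in half-log steps, 0.5% DMSO. GSTM3 mRNA was measured by TaqMan qRT-PCR, normalized to ACTB, GAPDH and POLR2A; bidirectional fit versus DMSO.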

[5] = read-out: Heat shock 70 kDa protein 1 (HSPA1A), gene 3303; test: LTEA_HepaRG_HSPA1A: Life Technologies and Expression Analysis (LTEA) Assay for Heat shock 70 kDa protein 1 (HSPA1A) using HepaRG (AID 2283502)
Summary of the method: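 Cells were plated and cultured for 48 h, then switched to serum-free induction medium. Chemicals were added at eight half-log concentrations up to 100 uM for 48 h. RNA was then isolated and HSPA1A measured by qRT-PCR with bidirectional curve fitting against DMSO.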

[6] = read-out: Hypoxia-inducible factor 1-alpha (Homo sapiens) (UniProt Q16665); test: LTEA_HepaRG_HIF1A: Life Technologies and Expression Analysis (LTEA) Assay for Hypoxia-inducible factor 1 (HIF1A) Trancription factor using HepaRG (AID 2283503)
Summary of the method: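 HIF1A transcript level read by qRT-PCR (ACTB, GAPDH, POLR2A normalization) after 48 h chemical exposure of HepaRG cultures. Eight half-log concentrations, top 100 uM, 0.5% DMSO vehicle, duplicates; bidirectional curve fit against DMSO baseline.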

[7] = read-out: 3-Hydroxy-3-Methylglutaryl-CoA Synthase 2 (HMGCS2), HMGCS2 (gene 3158); test: LTEA_HepaRG_HMGCS2: Life Technologies and Expression Analysis (LTEA) Assay for 3-Hydroxy-3-Methylglutaryl-CoA Synthase 2 (HMGCS2) using HepaRG (AID 2283504)
Summary of the method: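 Human HepaRG cells in serum-free induction medium were exposed in duplicate for 48 h to 8-point half-log series from 100 uM top in 0.5% DMSO. HMGCS2 mRNA measured by TaqMan qRT-PCR, normalised to ACTB, GAPDH, POLR2A; bidirectional fit versus DMSO.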

HGF (gene 3082) = test: LTEA_HepaRG_HGF: Life Technologies and Expression Analysis (LTEA) Assay for Hepatocyte Growth Facto (HGF) using HepaRG (AID 2283505)
Summary of the method: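 Differentiated HepaRG cells in serum-free induction medium exposed 48 h in duplicate, 8 half-log concentrations from 100 uM in 0.5% DMSO. HGF mRNA by qRT-PCR, normalised to ACTB, GAPDH, POLR2A; bidirectional fitting.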

[8] = read-out: Insulin Like Growth Factor 1 (IGF1), IGF1 (gene 3479); test: LTEA_HepaRG_IGF1: Life Technologies and Expression Analysis (LTEA) Assay for Insulin Like Growth Factor 1 (IGF1) using HepaRG (AID 2283506)
Summary of the method: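 Cells are thawed, plated and cultured 48 h, then exposed in duplicate to chemical (highest 100 uM, half-log steps, 0.5% DMSO) for another 48 h. Total RNA is analysed by Fluidigm qRT-PCR for IGF1 expression relative to vehicle.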

[9] = read-out: Intercellular Adhesion Molecule 1 (ICAM1), ICAM1 (gene 3383); test: LTEA_HepaRG_ICAM1: Life Technologies and Expression Analysis (LTEA) Assay for Intercellular Adhesion Molecule 1 (ICAM1) using HepaRG (AID 2283507)
Summary of the method: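 Differentiated human HepaRG cells in serum-free induction medium exposed 48 h in duplicate to 8 half-log concentrations (top 100 uM, 0.5% DMSO). ICAM1 mRNA quantified by TaqMan qRT-PCR, normalized to ACTB, GAPDH and POLR2A; bidirectional fitting versus DMSO.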

[10] = read-out: Interleukin 6 (IL6), IL6 (gene 3569); test: LTEA_HepaRG_IL6: Life Technologies and Expression Analysis (LTEA) Assay for Interleukin 6 (IL6) using HepaRG (AID 2283509)
Summary of the method: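 qRT-PCR read-out of IL6 transcript, normalized to three housekeeping genes, after 48 h chemical exposure of HepaRG cells; 8-point half-log series, top 100 uM, 0.5% DMSO vehicle. Bidirectional curve fitting against DMSO baseline.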

[11] = read-out: Interleukin 6 Receptor (IL6R), IL6R (gene 3570); test: LTEA_HepaRG_IL6R: Life Technologies and Expression Analysis (LTEA) Assay for Interleukin 6 Receptor (IL6R) using HepaRG (AID 2283510)
Summary of the method: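 Cells were thawed, plated and cultured 48 h, then medium was changed to serum-free induction medium. Chemicals were added in duplicate (100 uM top, half-log steps, 0.5% DMSO) for 48 h. Lysates were analyzed by qRT-PCR for IL6R expression.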

[12] = read-out: Potassium channel subfamily K member 1 (KCNK1), KCNK1 (gene 3775); test: LTEA_HepaRG_KCNK1: Life Technologies and Expression Analysis (LTEA) Assay for Potassium channel subfamily K member 1 (KCNK1) using HepaRG (AID 2283511)
Summary of the method: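 HepaRG, 48 h exposure, 8-pt half-log series top 100 uM, 0.5% DMSO vehicle, duplicates. Readout: KCNK1 transcript by qRT-PCR (Fluidigm array), housekeeping-normalized; bidirectional curve fit relative to DMSO baseline.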

[13] = read-out: Keratin 19 (KRT19), KRT19 (gene 3880); test: LTEA_HepaRG_KRT19: Life Technologies and Expression Analysis (LTEA) Assay for Keratin 19 (KRT19) using HepaRG (AID 2283512)
Summary of the method: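 Differentiated HepaRG cells in serum-free induction medium, exposed 48 h in duplicate to 8 half-log concentrations up to 100 uM in 0.5% DMSO. KRT19 mRNA by qRT-PCR, normalized to ACTB, GAPDH, POLR2A; bidirectional fit vs DMSO.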

[14] = read-out: JUN Transcription Factor, JUN (gene 3725); test: LTEA_HepaRG_JUN: Life Technologies and Expression Analysis (LTEA) Assay for JUN Transcription Factor using HepaRG (AID 2283513)
Summary of the method: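 Read-out is JUN transcript level by TaqMan qRT-PCR, normalized to ACTB, GAPDH and POLR2A, after 48 h chemical treatment of HepaRG cells. Concentration-response spanned eight half-log points up to 100 uM in 0.5% DMSO.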

[15] = read-out: Lipase C (LIPC), LIPC (gene 3990); test: LTEA_HepaRG_LIPC: Life Technologies and Expression Analysis (LTEA) Assay for Lipase C (LIPC) using HepaRG (AID 2283514)
Summary of the method: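 HepaRG, 48 h exposure, 8-pt half-log series from 100 uM in 0.5% DMSO, duplicates. Readout: LIPC mRNA by Fluidigm qRT-PCR, housekeeping-normalized (ACTB/GAPDH/POLR2A). Gain or loss fitted bidirectionally against DMSO baseline.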

[16] = read-out: Lipoprotein lipase (LPL), LPL (gene 4023); test: LTEA_HepaRG_LPL: Life Technologies and Expression Analysis (LTEA) Assay for Lipoprotein lipase (LPL) using HepaRG (AID 2283515)
Summary of the method: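 HepaRG, 48 h exposure, 8-pt half-log dilutions from 100 uM, 0.5% DMSO vehicle, duplicates; qRT-PCR (Fluidigm array) of LPL mRNA vs housekeeping genes; bidirectional curve fit relative to DMSO baseline.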

[17] = read-out: MicroRNA 122 (MIR122), gene 406906; test: LTEA_HepaRG_MIR122: Life Technologies and Expression Analysis (LTEA) Assay for MicroRNA 122 (MIR122) using HepaRG (AID 2283516); further: the transcript read is the microRNA miR-122
Summary of the method: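 Human liver HepaRG cultures receive test chemicals for 48 h at eight half-log concentrations from 100 uM. Expression is quantified by qRT-PCR with ACTB/GAPDH/POLR2A normalization and fitted bidirectionally against 0.5% DMSO.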

[18] = read-out: matrix metalloproteinase-10 (MMP10), MMP10 (gene 4319); test: LTEA_HepaRG_MMP10: Life Technologies and Expression Analysis (LTEA) Assay for matrix metalloproteinase-10 (MMP10) using HepaRG (AID 2283517)
Summary of the method: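 Transcript levels come from Fluidigm qRT-PCR normalized to three housekeeping genes, with curves fitted bidirectionally against 0.5% DMSO. Human HepaRG cells were dosed for 48 hours at concentrations up to 100 uM.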

[19] = read-out: Insulin-like growth factor-binding protein 1 (IGFBP1), IGFBP1 (gene 3484); test: LTEA_HepaRG_IGFBP1: Life Technologies and Expression Analysis (LTEA) Assay for Insulin-like growth factor-binding protein 1 (IGFBP1) using HepaRG (AID 2283508)
Summary of the method: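 HepaRG cells, plated 48 h then switched to serum-free induction medium, exposed in duplicate for 48 h to 8-point half-log series from 100 uM in 0.5% DMSO. mRNA measured by qRT-PCR, normalized to ACTB/GAPDH/POLR2A; bidirectional fit versus DMSO.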

Measured: outcome

Sequence of Hypoxia-inducible factor 1-alpha (Homo sapiens) (Q16665 whole entry, looked up): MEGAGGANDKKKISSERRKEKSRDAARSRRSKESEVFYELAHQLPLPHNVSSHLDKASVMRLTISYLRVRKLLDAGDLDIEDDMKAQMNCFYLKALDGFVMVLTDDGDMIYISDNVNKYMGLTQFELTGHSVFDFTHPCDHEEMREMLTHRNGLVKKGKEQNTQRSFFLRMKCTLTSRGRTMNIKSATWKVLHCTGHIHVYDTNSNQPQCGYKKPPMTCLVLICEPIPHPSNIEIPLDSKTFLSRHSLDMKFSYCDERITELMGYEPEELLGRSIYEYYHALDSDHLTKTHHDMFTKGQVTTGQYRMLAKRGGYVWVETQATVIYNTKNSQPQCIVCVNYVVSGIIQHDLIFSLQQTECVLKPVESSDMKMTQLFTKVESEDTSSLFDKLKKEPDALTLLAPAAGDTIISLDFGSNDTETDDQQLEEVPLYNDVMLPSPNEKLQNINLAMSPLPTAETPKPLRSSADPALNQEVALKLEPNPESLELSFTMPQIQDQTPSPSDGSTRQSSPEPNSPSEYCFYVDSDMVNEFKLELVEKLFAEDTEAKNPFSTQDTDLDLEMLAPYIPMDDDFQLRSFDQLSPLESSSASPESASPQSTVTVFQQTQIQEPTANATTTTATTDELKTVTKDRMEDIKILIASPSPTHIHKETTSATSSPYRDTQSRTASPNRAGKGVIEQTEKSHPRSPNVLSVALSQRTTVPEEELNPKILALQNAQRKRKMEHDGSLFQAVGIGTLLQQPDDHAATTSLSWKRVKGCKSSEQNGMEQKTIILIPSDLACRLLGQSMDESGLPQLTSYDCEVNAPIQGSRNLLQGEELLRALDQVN

NC1CCCCC1
inactive: [1] | [2] | [3] | [4] | [5] | [6] | [7] | HGF (gene 3082) | [8] | [9] | [10] | [11] | [12] | [13] | [14] | [15] | [16] | [17]

O=Cc1ccccc1C=O
inactive: [1] | [2] | [3] | [4] | [5] | [6] | [7] | HGF (gene 3082) | [8] | [9] | [10] | [11] | [12] | [13] | [14] | [15] | [16] | [17] | [18]

CCCCOC(=O)CCCCC(=O)OCCCC
inactive: [1] | [2] | [3] | [4] | [5] | [6] | [7] | HGF (gene 3082) | [8] | [9] | [19] | [10] | [11] | [12] | [13] | [14] | [15] | [16] | [17]

CC(COCC(C)OC(=O)c1ccccc1)OC(=O)c1ccccc1 (centres undefined)
inactive: [1] | [2] | [3] | [4] | [5] | [6] | [7] | HGF (gene 3082) | [8] | [9] | [10] | [11] | [12] | [13] | [14] | [15] | [16] | [17]
